These results are taken from PubChem BioAssay.

A short description of experiment [1]: optical density shifts of acrAB sulA E. coli – strain DRC41, OD650, 48 h, E. coli filamentation inducer project, primary screen (AID 1152).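 Also: E. coli MC1000 strain DRC41 lacking acrAB efflux pump and sulA.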 The settings on record: higher = more signal, called active from +8 up or from −8 down.
The nature of experiment [2]: probe aLefty1 binding on compound microarray – biochemical, small-molecule microarray, 635/667 nm fluorescence, primary screen (AID 1153).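 Also: score merges spot fluorescence with signal-to-noise ratio from the scanned slide images.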 The settings on record: higher = more signal.
The nature of experiment [3]: plasmodial surface anion channel blockers, osmotic lysis – cell-based, P. falciparum Indochina, OD700, 1 h, primary screen (AID 1154). Conditions: P. falciparum Indochina infected RBC osmotic lysis, higher = more signal, called active from +8 up or from −8 down.
A short description of experiment [4]: plasmodial surface anion channel blockers, osmotic lysis – cell-based, P. falciparum Indochina, OD700, 2 h, primary screen (AID 1155).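 Also: lysis reports solute entry through the parasite surface anion channel PSAC.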 The settings on record: P. falciparum Indochina infected erythrocytes, higher = more signal, called active from +8 up or from −8 down.
A short description of experiment [5]: changes in parasitized red cell lysis, either direction – P. falciparum Indochina, OD700, 3 h, PSAC antagonist project, primary screen (AID 1156). Conditions: P. falciparum-infected erythrocytes, osmotic lysis, higher = more signal, called active from +8 up or from −8 down.
Experiment [6] in a line: plasmodial surface anion channel blockers, osmotic lysis – cell-based, P. falciparum Indochina, OD700, 18 h, primary screen (AID 1157). The settings on record: P. falciparum Indochina infected erythrocytes, osmotic lysis OD700, 18 h; higher = more signal, called active from +8 up or from −8 down.
Experiment [7] in a line: S6 kinase pathway phospho-S6 level changes – cell-based, A549, cytoblot, luminescence, serum-stimulated, primary screen (AID 1158).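 Also: serum-stimulated A549 lung adenocarcinoma cells; signal is phosphorylated S6 detected by cytoblot immunostaining with HRP secondary.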 Conditions: 5 h, higher = more signal.
In experiment [8] the target is NADPH oxidase 2 (Homo sapiens) (UniProt P04839). Put plainly: compounds shifting NOX2 Amplex Red fluorescence – cell-based, HEK293-NOX2, PMA-stimulated, NOX inhibitor project, primary screen (AID 1159). Also: test concentration not given here. Conditions: 45 min, higher = more signal, called active from +8 up or from −8 down.
NADPH oxidase 2 (Homo sapiens), sequence (P04839 whole entry, looked up): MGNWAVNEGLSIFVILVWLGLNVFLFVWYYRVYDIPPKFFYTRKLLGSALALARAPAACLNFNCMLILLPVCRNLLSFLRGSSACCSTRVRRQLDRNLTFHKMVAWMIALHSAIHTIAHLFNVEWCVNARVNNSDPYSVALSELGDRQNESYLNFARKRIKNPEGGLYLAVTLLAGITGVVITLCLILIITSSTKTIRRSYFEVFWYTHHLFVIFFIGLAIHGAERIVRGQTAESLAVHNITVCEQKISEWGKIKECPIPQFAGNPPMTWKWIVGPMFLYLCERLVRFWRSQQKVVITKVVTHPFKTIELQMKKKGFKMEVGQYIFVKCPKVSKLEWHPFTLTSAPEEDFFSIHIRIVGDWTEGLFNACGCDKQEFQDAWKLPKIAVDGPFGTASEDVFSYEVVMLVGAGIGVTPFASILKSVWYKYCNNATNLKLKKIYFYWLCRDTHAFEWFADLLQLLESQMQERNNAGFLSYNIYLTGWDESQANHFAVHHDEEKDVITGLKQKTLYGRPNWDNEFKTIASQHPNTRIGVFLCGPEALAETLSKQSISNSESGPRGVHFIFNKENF
The target in experiment [9] is NADPH oxidase 4 (Homo sapiens) (UniProt Q9NPH5). As to the kind of experiment: compounds shifting NOX4 Amplex Red fluorescence – cell-based, HEK293-NOX4, tetracycline-induced, NOX inhibitor project, primary screen (AID 1160). The settings on record: HEK293-NOX4, Amplex Red H2O2 fluorescence, 45 min; higher = more signal, called active from +8 up or from −8 down.
NADPH oxidase 4 (Homo sapiens), sequence (Q9NPH5 whole entry, looked up): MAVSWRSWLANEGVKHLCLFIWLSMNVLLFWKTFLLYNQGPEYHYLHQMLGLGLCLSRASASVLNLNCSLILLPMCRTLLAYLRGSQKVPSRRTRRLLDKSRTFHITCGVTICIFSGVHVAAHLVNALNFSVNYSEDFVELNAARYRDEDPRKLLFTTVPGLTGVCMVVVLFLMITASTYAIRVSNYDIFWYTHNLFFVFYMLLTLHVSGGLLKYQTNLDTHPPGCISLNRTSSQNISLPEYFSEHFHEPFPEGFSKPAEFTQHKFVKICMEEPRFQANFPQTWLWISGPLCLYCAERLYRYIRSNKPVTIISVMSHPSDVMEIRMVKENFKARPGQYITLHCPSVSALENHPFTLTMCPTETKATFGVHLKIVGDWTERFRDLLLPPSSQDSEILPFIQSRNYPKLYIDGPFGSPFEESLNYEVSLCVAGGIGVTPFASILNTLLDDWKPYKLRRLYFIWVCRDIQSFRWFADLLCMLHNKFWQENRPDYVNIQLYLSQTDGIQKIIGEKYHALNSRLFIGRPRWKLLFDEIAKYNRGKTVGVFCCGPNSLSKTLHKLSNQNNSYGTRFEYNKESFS
Experiment [10] concerns the target NADPH oxidase 5 (Homo sapiens) (UniProt Q96PH1). As to the kind of experiment: compounds shifting NOX5 Amplex Red fluorescence – cell-based, HEK293-NOX5, NOX inhibitor project, primary screen (AID 1161). The settings on record: HEK293-NOX5, ionomycin, 45 min, higher = more signal.

Active and inactive are the calls of the source.

NADPH oxidase 5 (Homo sapiens), sequence (Q96PH1 whole entry, looked up): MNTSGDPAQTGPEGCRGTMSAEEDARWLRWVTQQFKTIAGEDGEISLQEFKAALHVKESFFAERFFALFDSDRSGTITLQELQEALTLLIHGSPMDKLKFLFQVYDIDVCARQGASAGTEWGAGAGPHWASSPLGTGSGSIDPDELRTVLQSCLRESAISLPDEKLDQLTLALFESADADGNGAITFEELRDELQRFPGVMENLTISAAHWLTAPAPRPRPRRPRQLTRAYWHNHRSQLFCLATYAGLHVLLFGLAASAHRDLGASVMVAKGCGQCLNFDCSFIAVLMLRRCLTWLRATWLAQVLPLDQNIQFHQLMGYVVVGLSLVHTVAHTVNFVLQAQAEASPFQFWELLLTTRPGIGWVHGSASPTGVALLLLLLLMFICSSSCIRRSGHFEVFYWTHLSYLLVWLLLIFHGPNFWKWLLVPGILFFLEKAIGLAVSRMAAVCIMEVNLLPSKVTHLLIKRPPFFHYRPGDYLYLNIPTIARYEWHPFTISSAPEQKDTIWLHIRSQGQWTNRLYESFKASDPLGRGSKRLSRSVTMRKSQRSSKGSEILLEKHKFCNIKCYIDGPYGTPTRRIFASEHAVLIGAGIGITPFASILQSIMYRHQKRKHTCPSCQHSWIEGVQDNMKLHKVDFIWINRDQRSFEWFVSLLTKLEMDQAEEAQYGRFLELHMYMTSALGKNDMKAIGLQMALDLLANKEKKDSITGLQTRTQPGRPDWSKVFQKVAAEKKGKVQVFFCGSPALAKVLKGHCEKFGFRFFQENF

Take `CN(C)CCCNC(=O)[C@@]1(Cc2ccccc2I)c2ccccc2C(=O)N(Cc2ccccc2C(F)(F)F)[C@H]1c1ccc(CO)cc1`: the z-score in experiment [1] was -2.14 (inactive); in experiment [3] it was 11.8 (active); in experiment [4], 1.49 (inactive); in [5], -0.231 (inactive); in experiment [6], 0.649 (inactive); in experiment [7], -0.349. The values for the z-score in [8], in [9] and in [10] were -10 (active), -4.55 (inactive) and -4.63, respectively. Further, in experiment [2], the composite z-score is -0.0536.
For the compound `CCOC(=O)C1=C[C@@H](CC)N(S(=O)(=O)c2ccc(C)cc2)[C@H]1c1ccccc1`, the z-score was -1.03 (inactive) in experiment [1]; 1.83 (inactive) in experiment [3]; 0.797 (inactive) in experiment [4]; -0.187 (inactive) in [5]; 0.415 (inactive) in [6]; -0.388 in experiment [7]. The z-score was 0.0452 (inactive) in [8], -0.606 (inactive) in experiment [9] and -0.182 in experiment [10]. Also, the composite z-score in [2] stood at 0.271.
Regarding `COC(=O)[C@@]1(Cc2ccc(F)cc2)[C@H]2c3cc(C(=O)N4CCCC4)n(Cc4cccc5ccccc45)c3C[C@H]2CN1C(=O)c1ccccc1`, the z-score is -2.25 (inactive) in experiment [1]; 3.9 (inactive) in experiment [3]; 1.03 (inactive) in [4]; 1.22 (inactive) in [5]; 0.863 (inactive) in experiment [6]; -0.875 in experiment [7]. The values for the z-score in experiment [8], in [9] and in experiment [10] were 0.836 (inactive), -0.021 (inactive) and -0.666, respectively. Also, the composite z-score in experiment [2] worked out at 0.342.
For `Cc1cc(C)cc(N2C(=O)CS(=O)(=O)C2c2cccc([N+](=O)[O-])c2)c1` (stereo not given), the z-score in experiment [1] is 0.469 (inactive); in experiment [3], 0.548 (inactive); in experiment [4], -0.385 (inactive); in experiment [5], 0.809 (inactive); in experiment [6] it was -1.48 (inactive); in experiment [7] it was 1.48. Also, the values for the z-score in experiment [8], in experiment [9] and in [10] were 0.316 (inactive), 0.227 (inactive) and 1.63, respectively. The composite z-score in experiment [2] stood at 1.33.
Regarding `COc1ccc([Si](C)(C)[C@H]2[C@H](CC(=O)N(CCO)Cc3ccccc3)O[C@@]3(C(=O)N(Cc4cccc(N5CCC5=O)c4)c4ccccc43)[C@@H]2C)cc1`, the z-score in [1] is 2.2 (inactive); in experiment [3], 11.6 (active); in [4], 1.88 (inactive); in experiment [5] it was -0.614 (inactive); in experiment [6], -0.356 (inactive); in experiment [7], 0.408. The figures for the z-score in experiment [8], in [9] and in [10] were 0.804 (inactive), 0.957 (inactive) and 1.43, respectively. Also, the composite z-score in experiment [2] is 0.356.
Take `C[C@H]1NC(=O)[C@H](Cc2ccccc2)NC(=O)[C@@]23C(=O)N[C@@H](Cc4ccccc4)C2[C@H](C)[C@@]2(C)O[C@H]2C3/C=C/C/C=C\CNC1=O` (stereo not given in full): the z-score in experiment [1] is 0.806 (inactive); in experiment [3], 2.27 (inactive); in experiment [4], 0.142 (inactive); in [5], -0.112 (inactive); in experiment [6], 0.501 (inactive); in [7] it was 0.423. Also, the z-score in experiment [8] was -0.287 (inactive); in experiment [9], -1.42 (inactive); in experiment [10] it was -0.197. The same compound came in with a composite z-score in experiment [2] of -0.193.
As for `COc1c(C)cc(-c2cc3c(c(-c4ccc(Oc5ccccc5)cc4)n2)[Si](C(C)C)(C(C)C)OC3)cc1C`, the z-score is -1.42 (inactive) in experiment [1]; 0.219 (inactive) in [3]; 0.603 (inactive) in experiment [4]; 0.392 (inactive) in [5]; 0.63 (inactive) in experiment [6]; -0.817 in [7]. In addition, the z-score in experiment [8] is -0.445 (inactive); in experiment [9], 0.722 (inactive); in experiment [10], -0.958. The same compound came in with a composite z-score in experiment [2] of 0.13.
Regarding `O=C(CS)NCCCCCCNC(=O)[C@H]1C[C@H]2C(=O)NCC(=O)N2[C@H]1c1ccc(O)cc1`, the z-score was -0.618 (inactive) in [1]; 2.33 (inactive) in [3]; 0.141 (inactive) in experiment [4]; -2.02 (inactive) in experiment [5]; 0.23 (inactive) in experiment [6]; -0.598 in experiment [7]. In addition, the z-score was 1.45 (inactive) in experiment [8], 0.407 (inactive) in experiment [9] and -0.391 in [10]. Also, the composite z-score in [2] is -0.0969.
Take `CC=CC(O)C1C=CC2C(=O)N(c3ccccc3)C(=O)C2N1Nc1ccc(C(C)C)cc1` (stereo not given): the z-score in [1] was -1.63 (inactive); in experiment [3], 20.2 (active); in experiment [4] it was 7.4 (inactive); in experiment [5], 1.39 (inactive); in experiment [6], 1.68 (inactive); in experiment [7], -0.521. Further, the results for the z-score in experiment [8], in experiment [9] and in experiment [10] were -0.68 (inactive), -3.67 (inactive) and -4.2, respectively. The composite z-score in experiment [2] came to 0.424.
Take `CC(C)(C)OC(=O)CC[C@@]1(C(=O)O)N=C(c2ccc(OCCCO)cc2)O[C@@H]1c1ccccc1N=[N+]=[N-]`: the z-score in experiment [1] was 0.592 (inactive); in experiment [3] it was 31.5 (active); in [4] it was 28.4 (active); in experiment [5], 1.79 (inactive); in [6] it was 7.51 (inactive); in [7] it was -0.342. In addition, the z-score in experiment [8] is -0.0442 (inactive); in [9], 1.69 (inactive); in experiment [10], 0.907. Moreover, in [2], the composite z-score is 0.266.
Take `COCCOC(=O)N1C(=O)[C@@]2(c3cc(C#CC4=CCCCC4)ccc31)[C@H](C(=O)N1CCc3cc(OC)c(OC)cc3C1)[C@H]1C(=O)O[C@H](c3ccccc3)[C@H](c3ccccc3)N1[C@@H]2c1ccccc1OCCO`: the z-score in [1] is 0.585 (inactive); in experiment [3], 2.4 (inactive); in [4], 0.876 (inactive); in experiment [5], 0.827 (inactive); in [6], 0.703 (inactive); in experiment [7], -0.113. Moreover, the results for the z-score in [8], in experiment [9] and in experiment [10] were 1.72 (inactive), 0.58 (inactive) and 1.99, respectively. Moreover, the composite z-score in experiment [2] was -0.012.
As for `CC(C)N1CC=CC23O[C@@H]4C=CCOC(=O)[C@@H]4[C@H]2C(=O)N(CCO)[C@@H]3C1=O` (stereo not given in full), the z-score in [1] was 0.759 (inactive); in [3], -0.0173 (inactive); in experiment [4], 0.257 (inactive); in experiment [5] it was -0.288 (inactive); in experiment [6], 0.6 (inactive); in experiment [7] it was 0.121. The z-score is 0.603 (inactive) in experiment [8], 0.865 (inactive) in experiment [9] and 0.913 in [10]. In experiment [2], this compound gave a composite z-score of -0.0559.
